From PubChem
tim23-1 inh – growth inhibitors of tim23-1 mutant yeast; S. cerevisiae tim23-1 growth, BacTiter-Glo luminescence, 24 h; inhibition, % at 20 µM; 330,000 tested, 1.3% active; AID 463212;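 active = growth inhibition of the mutant yeast at or above 50%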;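 also: temperature-sensitive mutant grown at 25 °C; plate controls were DMSO-treated mutant yeast for no effect and medium wells lacking yeast for full effect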
NLRP3 yeast inh – blocks the NALP3 inflammasome reconstituted in yeast. Yeast reconstituted NLRP3/ASC/caspase-1, beta-gal luminescence, 24 h. inhibition, % at 10 µM. 330,000 tested, 0.39% active. AID 2825;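 active = inhibition of 50% or more; inactive = inhibition below 50%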;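 also: plate controls were induced DMSO wells for no effect and uninduced yeast grown without galactose for full effect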
tim10-1 inh – inhibits growth of tim10-1 mutant yeast | S. cerevisiae tim10-1 ts strain growth, BacTiter-Glo, 24 h | inhibition, % at 20 µM | 330,000 tested, 2.2% active;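 active = inhibition of at least 40%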;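 also: mutant grown at 25 °C; 0% = DMSO wells with yeast and 100% = wells holding no yeast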
SKKanGAS inh – inhibitors of SKKanGAS S. pyogenes growth in kanamycin (SK-promoter or general growth effect). AID 1662. BacTiter-Glo, 6 h. inhibition, % at 7.5 µM. 300,000 tested, 1.3% active;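 active = mean replicate score, as percent of positive control median, at least 50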;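 also: strain carries kanamycin resistance gene driven by streptokinase promoter and grows in 40 µg/ml kanamycin; loss of luminescence reflects streptokinase promoter inhibition or plain growth inhibition; 0% = median of DMSO wells and 100% = positive control at its reference dose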
TIM10 inh – growth inhibitors of TIM10 yeast strain; inhibition, % at 10 µM; S. cerevisiae TIM10 strain growth, BacTiter-Glo luminescence, 24 h; 330,000 tested, 1.4% active;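 active = inhibition of 40% or more at the single tested concentration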;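 also: wild-type TIM10 isogenic control strain grown at permissive 25 °C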
PfHsp90 yeast 2 – growth inhibition of yeast expressing Plasmodium Hsp90; S. cerevisiae expressing PfHsp90, BacTiter-Glo ATP, 48 h; yeast lacking PDR1 and PDR3 efflux regulators; inhibition, % at 9.4 µM; 310,000 tested, 0.32% active; AID 504621;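 active = every replicate shows inhibition above about 80%, whatever the replicate mean, limit read from the data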;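 also: 0% = DMSO neutral controls and 100% = 20 µM radicicol positive controls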
An asterisk follows results filed as active; . = no result given. Rows were chosen to be rich in hits. Some 4.5% of all compounds tested hit in one or more screens of this group.

SMILES	tim23-1 inh	NLRP3 yeast inh	tim10-1 inh	SKKanGAS inh	TIM10 inh	PfHsp90 yeast 2
COc1ccc(-c2nnc(Nc3nc4c(OC)cccc4s3)o2)cc1	.	.	.	73*	.	-86
CC(C)(C)c1ccc(OCC(=O)Nc2ccc(C(=O)Nc3ccccc3C(=O)O)cc2)cc1	16	9	-1	83*	18	0
CN(C)C(CNC(=O)c1cnc(Cl)c(Cl)c1)c1ccccc1 (stereo not given)	5	7	3	7	12	13
COc1ccc(-c2nn(-c3ccccc3)cc2C(=O)NC(=S)NNC(=O)c2ccncc2)cc1	-13	36	5	89*	15	-19
NC(=O)C1CCN(C(=O)c2cc(-c3ccc(Cl)s3)nc3ccccc23)CC1	9	-2	1	.	1	10
CCOC(=O)N1CCN(C(=O)c2cc3n(n2)C(C(F)(F)F)CC(c2ccc4c(c2)OCO4)N3)CC1 (stereo not given)	17	-5	11	54*	3	-8
CCC1CCc2c(sc(N)c2C(N)=O)C1 (stereo not given)	20	7	21	-1	15	-1
CC(C)CCC(CCNCc1ccccn1)c1ccc(Cl)cc1 (stereo not given)	14	12	11	51*	18	-19
C/C(=N\NC(N)=S)C1C2C3CC4C5CC(C42)C1C53 (stereo not given)	43	12	23	-10	6	-6
COc1ccc(NC2c3ccccc3C(=O)N2c2ccccn2)cc1 (stereo not given)	31	9	23	-4	10	-4
COc1cc(NC(=NS(=O)(=O)c2ccccc2)c2ccccc2)ncn1	.	.	.	.	.	6
CCCOc1ccc(C(=O)NNC(=S)NC(=O)c2ccccc2[N+](=O)[O-])cc1	5	33	7	78*	4	-20
Cc1ccc(/C=C2/NC(=O)N(Cc3ccc(Br)cc3)C2=O)o1	14	17	15	-1	-17	109*
Cc1cc(O)ccc1NC(=S)NC(=O)c1cncc(Br)c1	-2	14	14	74*	-5	-79
COc1cnc(-c2ccccn2)nc1N(C)c1ccccc1	10	25	-31	72*	23	11
Cc1cc(F)ccc1NC(=O)c1cc(S(=O)(=O)N2CCOCC2)cn1C	-5	7	1	-8	-7	-13
Cc1ccc(-c2nc3cccnc3s2)cc1NS(=O)(=O)c1ccc2c(c1)OCCO2	35	-19	27	40	16	89*
COc1ccc(-c2cccc(C3CC=CC4C3C(=O)N(Cc3ccccc3)C4c3ccc4ccccc4c3)c2)cc1 (stereo not given)	31	32	29	-5	35	.
Cc1cc(NC(=O)c2cccc3c2C(=O)N(C2CCCCC2)C3)ccc1Br	-15	15	31	2	0	-9
CCCc1ccc(C(C)NC(=S)NCc2ccc(F)cc2)cc1 (stereo not given)	10	22	31	29	23	-29
CCOC(=O)CCC(=O)O[C@H]1[C@H](O[C@@H]2[C@@H](C)[C@H](O[C@H]3C[C@@](C)(OC)[C@@H](O)[C@H](C)O3)[C@@H](C)C(=O)O[C@H](CC)[C@@](C)(O)[C@H](O)[C@@H](C)C(=O)[C@H](C)C[C@@]2(C)O)O[C@H](C)C[C@@H]1N(C)C	.	.	.	105*	.	-9
COc1cccc(/C=N/NC(=S)NC2CC3CC2C2C=CCC32)c1O (stereo not given)	12	-9	5	109*	14	-8
COc1ccc(CCN2C(=O)C=CC2=O)cc1OC	.	.	.	.	.	104*
COc1ccc(Nc2nccc3c2ncn3C)cc1	14	11	1	-4	10	6
C(=NN=C1c2ccccc2-c2ccccc21)c1c[nH]c2ccccc12	.	.	.	.	.	131*
SMILES	tim23-1 inh	NLRP3 yeast inh	tim10-1 inh	SKKanGAS inh	TIM10 inh	PfHsp90 yeast 2
COc1cc(/C=N\Nc2nc3ccccc3[nH]2)cc(OC)c1OC	7	1	13	94*	0	5
CCn1c(N2CCN(S(=O)(=O)c3ccc(F)cc3)CC2)nc2ccccc21	40	29	23	-4	17	-1
N#CSCC(=O)c1cccc2ccccc12	.	.	.	.	.	97*
COc1ccc(-c2cc3ncnc(Cl)c3s2)cc1	6	10	-26	54*	7	7
Oc1ccccc1C(Nc1nccs1)c1ccc2cccnc2c1O (stereo not given)	38	10	4	75*	-4	12
COc1ccc(C(=O)n2cc(C(=O)c3cc(C)ccc3O)cn2)cc1	41	11	19	2	25	-4
CCOC(=O)C1CCN(Cc2cc(Cl)c3ccccc3c2O)CC1	39	21	29	5	25	33
Cc1ccc(C(=O)O)cc1N=Cc1cc(Br)cc(Br)c1O	.	.	.	7	.	107*
CC(=O)C(=Nc1ccc(Cl)cc1Cl)NNc1cccc(Cl)c1	-3	14	15	52*	6	-21
CCCCn1c(/C=C/c2ccco2)nc2ccccc21	31	8	26	5	22	-6
COc1ccc(C(=O)c2coc3ccc(OC(C)=O)cc23)cc1	35	44	31	-6	2	-21
CC(C)(C)c1nnc(N/N=C/c2cc(Br)ccc2O)n(N)c1=O	.	.	.	78*	.	105*
COc1cccc(-c2nc(N3CC(C)CC(C)C3)c3ccccc3n2)c1O (stereo not given)	-26	10	8	65*	-15	7
COC(=O)CSc1nnc(NC(=O)c2ccc3c(c2)OCO3)s1	-6	12	-5	52*	-25	-12
CCn1cc(C(=O)O)c(=O)c2cc(F)c(N3CCN(S(=O)(=O)c4ccc5c(c4)OCCO5)CC3)cc21	-7	32	-7	60*	-4	-14
CCN(CC)c1nc(NN)nc(Nc2ccc(C)c(Cl)c2)n1	32	32	37	104*	32	20
COc1ccc(CCC2CCNCC2)cc1	-23	7	9	-3	11	5
O=C(COc1ccc(Cl)cc1Cl)Nc1ccc(-c2ccc(N3CCOCC3)nn2)cc1	7	16	6	51*	-3	.
O=C(Nc1ccc2c(c1)N(S(=O)(=O)c1cccs1)CCC2)c1c(F)cccc1Cl	33	21	17	51*	12	20
O=C1NC(=O)/C(=C/c2ccccc2Oc2ccc(Cl)cc2)S1	29	-16	14	57*	19	-16
COc1ccc(C2=CC3=C(Br)C(=O)C(C)(OC(=O)C4CCCC4)C(=O)C3=CO2)cc1 (stereo not given)	18	6	18	4	12	110*
C=CC[C@H](CC(=O)OC(C)(C)C)C(=O)OC[C@@H]1CCCN1C(=O)[C@@H](CC=C)CC(=O)N[C@H](CO)Cc1ccccc1	18	12	14	.	1	-4
COc1cc(NC(=O)CN2CCN(CC(=O)Nc3ccccc3OC)CC2)cc(OC)c1	14	10	25	1	4	-6
